From the supplement of paper PMC7695840

Legend:
[1] = system: Staphylococcus aureus MW2 delta-mecA (mecA-); assay: normalized GFP fluorescence (growth of mecA- strain) (fraction of control range); higher = more growth of mecA- strain; details: compound concentration: 150 uM; cefoxitin: subinhibitory; fluorescent label: GFP
Summary of the method: (§1)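 Two pre-induced S. aureus MW2 strains, one with the gene labeled by DsRed and one lacking it labeled by GFP, were mixed 1:1 in LB with a subinhibitory antibiotic dose set daily. The mix went at 5 µL/well onto 150 μM compound (1.5% DMSO) in 1536-well plates, single replicate, and grew unshaken 20 h at 37 °C, 90% humidity. DsRed (540/590) and GFP (485/520) values were scaled per plate between single-strain control medians, and plates with high untreated ratios or rows with DsRed/GFP >10 were left out.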

[2] = system: Staphylococcus aureus MW2 (mecA+); assay: normalized DsRed fluorescence (growth of mecA+ strain) (fraction of control range); higher = more growth of mecA+ strain; details: compound concentration: 150 uM; cefoxitin: subinhibitory; fluorescent label: DsRed
Summary of the method: as §1

SMILES | normalized GFP fluorescence [1] | normalized DsRed fluorescence [2]
COc1ccc2cc(CCC(C)=O)ccc2c1 | 0.292 | 0.79
CNCCC(Oc1ccc(C(F)(F)F)cc1)c1ccccc1 (stereo unspecified) | -0.00367 | 1.27
COc1cc(N)c(Cl)cc1C(=O)NC1CCN(CCCOc2ccc(F)cc2)CC1OC (stereo unspecified) | 0.458 | 0.643
Clc1ccc(CCC(Cn2ccnc2)Sc2c(Cl)cccc2Cl)cc1 (stereo unspecified) | -0.00294 | 0.01
CC(=O)OCC(=O)[C@@]12OC3(CCCC3)O[C@@H]1C[C@H]1[C@@H]3CCC4=CC(=O)C=C[C@]4(C)[C@@]3(F)[C@@H](O)C[C@@]12C | 0.197 | 0.883
C[C@H](N)[C@H](O)c1cccc(O)c1 | 0.482 | 0.581
O=C(O)CCCCCCCC(=O)O | 0.422 | 0.443
CCS(=O)(=O)N1CC(CC#N)(n2cc(-c3ncnc4[nH]ccc34)cn2)C1 | 0.236 | 1.85
NC(=O)c1ncn([C@@H]2O[C@H](CO)[C@@H](O)[C@H]2O)c1N [AICAR (Acadesine)] | 0.547 | 0.71
CCN[C@H]1CN(CCCOC)S(=O)(=O)c2sc(S(N)(=O)=O)cc21 | 0.268 | 0.875
CCC1(c2ccccc2)NC(=O)N(C)C1=O (stereo unspecified) | 0.794 | 0.963
CN1CCN(C(c2ccccc2)c2ccccc2)CC1 | 0.231 | 1.32
Cc1nc(C)c(Cl)c(O)c1Cl | 0.341 | 0.741
CNCC[C@@H](Oc1ccccc1C)c1ccccc1 | 0.319 | 0.638
CN(C)CCC(c1ccc(Br)cc1)c1ccccn1 (stereo unspecified) | 0.11 | 1.02
CC1=C(/C=C/C(C)=C/C=C/C(C)=C\C(=O)O)C(C)(C)CCC1 [Isotretinoin] | 0.0743 | 1.06
CC(=O)OCC(CCn1cnc2cnc(N)nc21)COC(C)=O | 0.204 | 0.667
c1ccc2[nH]c(-c3cscn3)nc2c1 | 0.302 | 0.444
C=CC[C@@H]1/C=C(\C)C[C@H](C)C[C@H](OC)[C@H]2O[C@@](O)(C(=O)C(=O)N3CCCC[C@H]3C(=O)O[C@H](/C(C)=C/[C@@H]3CC[C@@H](O)[C@H](OC)C3)[C@H](C)[C@@H](O)CC1=O)[C@H](C)C[C@@H]2OC | 0.0654 | 1.59

SMILES | normalized GFP fluorescence [1] | normalized DsRed fluorescence [2]
CCN(CC)CCNC(=O)c1cc(Cl)c(N)cc1OC | 0.639 | 0.756
CCN(CC)CCNC(=O)c1c(C)[nH]c(/C=C2\C(=O)Nc3ccc(F)cc32)c1C [Sunitinib Malate (Sutent)] | 0.0077 | 1.42
CCC(CC)[C@H](NC(C)=O)[C@@H]1[C@H](O)[C@@H](C(=O)O)C[C@H]1NC(=N)N [Peramivir Trihydrate] | 0.634 | 0.659
CC(COc1ccccc1)N(CCCl)Cc1ccccc1 (stereo unspecified) | 0.632 | 0.449
CN1CCC[C@@H]1Cc1c[nH]c2ccc(CCS(=O)(=O)c3ccccc3)cc12 | 0.194 | 0.948
O=C1CCc2cc(OCCCCc3nnnn3C3CCCCC3)ccc2N1 | 0.533 | 0.561
CCC(C)CCCCC(=O)NC(CCN)C(=O)NC(C(=O)NC(CCN)C(=O)NC1CCNC(=O)C(C(C)O)NC(=O)C(CCN)NC(=O)C(CCN)NC(=O)C(CC(C)C)NC(=O)C(Cc2ccccc2)NC(=O)C(CCN)NC1=O)C(C)O (stereo unspecified) | 0.159 | 1.05
CNCc1ccc(-c2[nH]c3cc(F)cc4c3c2CCNC4=O)cc1 | 0.424 | 0.641
Cc1[nH+]cc(COP(=O)([O-])[O-])c(CN(CCN(CC(=O)[O-])Cc2c(COP(=O)([O-])O)c[nH+]c(C)c2O)CC(=O)[O-])c1O.[Mn].[Na+].[Na+].[Na+] | 0.415 | 0.481
Nc1nc2[nH]cnc2c(=S)[nH]1 | 0.329 | 1.33
CN(C)CC[C@@H](c1ccc(Cl)cc1)c1ccccn1 | 0.307 | 0.588
N#CC[C@H](C1CCCC1)n1cc(-c2ncnc3[nH]ccc23)cn1 | 0.187 | 0.956
S=P(N1CC1)(N1CC1)N1CC1 | 0.213 | 0.86
COc1cc(Nc2ncc(F)c(Nc3ccc4c(n3)N(COP(=O)(O)O)C(=O)C(C)(C)O4)n2)cc(OC)c1OC [R788 (Fostamatinib)] | 0.503 | 0.475
O=C(O)COCCN1CCN(C(c2ccccc2)c2ccc(Cl)cc2)CC1 (stereo unspecified) | 0.0457 | 0.556
CN1C(C(=O)Nc2ccccn2)=C(O)c2sc(Cl)cc2S1(=O)=O | 0.116 | 0.318
CCCCC1=NC2(CCCC2)C(=O)N1Cc1ccc(-c2ccccc2-c2nnn[nH]2)cc1 | 0.0654 | 0.337
O=C(NC(Cc1cc(=O)[nH]c2ccccc12)C(=O)O)c1ccc(Cl)cc1 (stereo unspecified) [Rebamipide] | 0.175 | 0.942
C[C@H]1C[C@@H]2[C@H]([C@@H](O)C[C@@]3(C)[C@H]2CC[C@]3(O)C(=O)COC(=O)CCC(=O)O)[C@@]2(C)C=CC(=O)C=C12 | 0.634 | 0.526
